Most compounds without a hit are left out; they make up all but 32% or so of the library.
CYP2C19 act = human CYP2C19 activators, primary screen, biochemical, luminescence; Cytochrome P450 2C19 (Homo sapiens), P33261; recombinant CYP2C19, luciferin-H EGE luminescence; active compounds read high; 0 = fully inhibited enzyme, 1 = untreated enzyme; activation factor at 5 µM; 96,000 tested, under 10 active;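 active means activation factor of at least 2 at 5 µM in the primary screen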
Target sequence (P33261 whole entry, looked up): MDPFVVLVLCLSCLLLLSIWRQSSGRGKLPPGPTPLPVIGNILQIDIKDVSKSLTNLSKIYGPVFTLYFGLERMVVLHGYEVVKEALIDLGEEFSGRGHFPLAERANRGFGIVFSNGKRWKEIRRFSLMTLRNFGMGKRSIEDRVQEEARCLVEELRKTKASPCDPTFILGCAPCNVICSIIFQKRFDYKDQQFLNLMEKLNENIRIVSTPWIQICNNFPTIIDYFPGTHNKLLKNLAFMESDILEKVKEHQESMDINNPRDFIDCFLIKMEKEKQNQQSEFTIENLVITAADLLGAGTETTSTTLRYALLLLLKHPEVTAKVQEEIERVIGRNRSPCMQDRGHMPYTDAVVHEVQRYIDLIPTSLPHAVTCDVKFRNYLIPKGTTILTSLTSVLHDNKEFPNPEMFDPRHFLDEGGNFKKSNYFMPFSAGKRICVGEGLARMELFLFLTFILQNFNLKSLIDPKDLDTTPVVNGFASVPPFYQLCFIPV
CYP2C19 inhib = blockers of cytochrome P450 2C19 activity – biochemical, luminescence, ADME assay, primary screen | P33261 | CYP2C19 Supersomes, luciferin-H EGE luminescence, 30 min | inhibition, % at 5 µM | hit rate 21% among 96,000 | AID 778, 2007;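 active means CYP2C19 inhibition above a set limit at 5 µM in the primary screen, cut at about 50% in these data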
CYP2C9 inhib = blockers of cytochrome P450 2C9 activity – biochemical, luminescence, ADME assay, primary screen | P11712 | CYP2C9 Supersomes, luciferin-H conversion | inhibition, % at 5 µM | hit rate 20% among 96,000;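 active means blocking of liver enzyme CYP2C9 beyond about 50% at 5 µM, limit read from the data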
PostGolgi ctrl = growth inhibition of yeast control strain, primary screen, counter-screen for post-Golgi transport modulator project | efflux-deficient yeast background strain, growth absorbance A615, 16 h | inhibition, % at 10 µM | hit rate 5% among 98,000 | AID 738, 2007
CYP2C9 act = human CYP2C9 activators, primary screen, biochemical, luminescence. AID 1024, 2008. activation factor at 5 µM. recombinant CYP2C9, luciferin-H conversion; active compounds read high; factor 1 = untreated enzyme, 0 = blocked. Cytochrome P450 2C9 (Homo sapiens), P11712. hit rate 1.4% among 96,000;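 active means activation factor of 2 or more for CYP2C9 at a 5 µM dose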
PostGolgi yeast = phenotypic screen on post-Golgi transport, primary screen; post-Golgi transport phenotypic cell assay; inhibition, % at 10 µM; hit rate 0.9% among 98,000;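 further: yeast cells grown in 1536-well plates; yeast grown about 18 h at 30C before absorbance read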
A number is an active result. Unless noted, no stated cut-off is given here; in the data, active means inhibition above about 30%; inactive means the rest.

What do the screens show for `COc1ccc(OCCNC(=S)Nc2cccc3ccccc23)cc1`?
CYP2C19 act: inactive; CYP2C19 inhib: inactive; CYP2C9 inhib: inactive; PostGolgi ctrl: inactive; CYP2C9 act: inactive; PostGolgi yeast: inactive

Results for CC1CN(C)C(C)CC1NCc1ccc2c(c1)OCO2 (stereo unspecified) ?
CYP2C19 act: inactive; CYP2C19 inhib: inactive; CYP2C9 inhib: inactive; PostGolgi ctrl: inactive; CYP2C9 act: inactive; PostGolgi yeast: inactive

What do the screens show for `Cc1ccc(CNC(=O)CCS(=O)(=O)c2ccc(Br)s2)cc1`?
CYP2C19 act: inactive; CYP2C19 inhib: inactive; CYP2C9 inhib: inactive; PostGolgi ctrl: inactive; CYP2C9 act: inactive; PostGolgi yeast: inactive

Results for CO/N=C/NC(=O)NOCc1ccc(Cl)cc1Cl ?
CYP2C19 act: inactive; CYP2C19 inhib: 52; CYP2C9 inhib: inactive; PostGolgi ctrl: inactive; CYP2C9 act: inactive; PostGolgi yeast: inactive

Results for Cc1ccc(-n2c(Cn3nc(C(F)(F)F)cc3C)n[nH]c2=S)cc1 ?
CYP2C19 act: inactive; CYP2C19 inhib: inactive; CYP2C9 inhib: inactive; PostGolgi ctrl: inactive; CYP2C9 act: inactive; PostGolgi yeast: inactive

How did O=C1OCC(CO)(CO)N=C1NNc1cc(Cl)ccc1Cl do in these assays?
CYP2C19 act: inactive; CYP2C19 inhib: 77; CYP2C9 inhib: 56; PostGolgi ctrl: inactive; CYP2C9 act: inactive; PostGolgi yeast: inactive

What do the screens show for `CC(=O)Nc1ccc(-c2nnc(SCC(=O)c3ccc4c(c3)Cc3ccccc3-4)n2C)cc1`?
CYP2C19 act: inactive; CYP2C19 inhib: inactive; CYP2C9 inhib: inactive; PostGolgi ctrl: inactive; CYP2C9 act: inactive; PostGolgi yeast: inactive

How did CCC1(C)Cc2c(sc3nnn(CC(=O)Nc4cccc5ccccc45)c(=O)c23)CO1 (stereo unspecified) do in these assays?
CYP2C19 act: inactive; CYP2C19 inhib: inactive; CYP2C9 inhib: 60; PostGolgi ctrl: inactive; CYP2C9 act: inactive; PostGolgi yeast: inactive

Results for O=C(CSc1ccc2c(c1)OCCO2)Nc1ccc(Br)cc1 ?
CYP2C19 act: inactive; CYP2C19 inhib: 95.4; CYP2C9 inhib: 74.9; PostGolgi ctrl: inactive; CYP2C9 act: inactive; PostGolgi yeast: inactive

Results for CCc1ccccc1NC(=O)CSC1=C(C#N)C(c2ccc(O)c(OC)c2)C2=C(CCCC2=O)N1 (stereo unspecified) ?
CYP2C19 act: inactive; CYP2C19 inhib: inactive; CYP2C9 inhib: 56.1; PostGolgi ctrl: inactive; CYP2C9 act: inactive; PostGolgi yeast: inactive

What do the screens show for `CC(=O)NCCn1c(SCc2ccc(C)cc2C)nc2ccccc2c1=O`?
CYP2C19 act: inactive; CYP2C19 inhib: 98.1; CYP2C9 inhib: 98.5; PostGolgi ctrl: 33.4; CYP2C9 act: inactive; PostGolgi yeast: inactive

Results for COCCn1cc(C(=O)NCCCN2CCC(C)CC2)c2c3ccccc3n(C)c2c1=O ?
CYP2C19 act: inactive; CYP2C19 inhib: inactive; CYP2C9 inhib: inactive; PostGolgi ctrl: inactive; CYP2C9 act: inactive; PostGolgi yeast: inactive

How did Cn1cccc1Cc1nnc(SCC(=O)Nc2ccc(F)cc2)n1CCc1ccccc1 do in these assays?
CYP2C19 act: inactive; CYP2C19 inhib: inactive; CYP2C9 inhib: inactive; PostGolgi ctrl: inactive; CYP2C9 act: inactive; PostGolgi yeast: inactive

How did COc1ccc(CCn2c(C)c(C(C)=O)c3cc(OC(=O)c4ccco4)ccc32)cc1OC do in these assays?
CYP2C19 act: inactive; CYP2C19 inhib: 83; CYP2C9 inhib: 87; PostGolgi ctrl: inactive; CYP2C9 act: inactive; PostGolgi yeast: inactive

Results for CC1CCN(S(=O)(=O)c2ccc(C(=O)Nc3sccc3C(N)=O)cc2)CC1 ?
CYP2C19 act: inactive; CYP2C19 inhib: 52; CYP2C9 inhib: 59; PostGolgi ctrl: inactive; CYP2C9 act: inactive; PostGolgi yeast: inactive

Results for CC(=O)Nc1ccccc1-c1nn[nH]n1 ?
CYP2C19 act: inactive; CYP2C19 inhib: inactive; CYP2C9 inhib: inactive; PostGolgi ctrl: inactive; CYP2C9 act: inactive; PostGolgi yeast: inactive

What do the screens show for `CCOCC(=O)Nc1cccc(NC(C)=O)c1`?
CYP2C19 act: inactive; CYP2C19 inhib: inactive; CYP2C9 inhib: inactive; PostGolgi ctrl: inactive; CYP2C9 act: inactive; PostGolgi yeast: inactive

What do the screens show for `Cc1cc(C)n(S(=O)(=O)c2cc(Cl)ccc2Cl)n1`?
CYP2C19 act: inactive; CYP2C19 inhib: 59; CYP2C9 inhib: inactive; PostGolgi ctrl: inactive; CYP2C9 act: inactive; PostGolgi yeast: inactive

What do the screens show for `CC1CCCC(C)N1CCNC(=O)C1CCN(S(=O)(=O)N2CCCCC2)CC1` (stereo unspecified)?
CYP2C19 act: inactive; CYP2C19 inhib: inactive; CYP2C9 inhib: inactive; PostGolgi ctrl: inactive; CYP2C9 act: inactive; PostGolgi yeast: inactive

How did COC(=O)c1ccccc1NC(=O)CN1CCC(n2nnc3cc(C(F)(F)F)ccc32)CC1 do in these assays?
CYP2C19 act: inactive; CYP2C19 inhib: 69.5; CYP2C9 inhib: 82.3; PostGolgi ctrl: inactive; CYP2C9 act: inactive; PostGolgi yeast: inactive

Compound activity: PubChem BioAssay, several laboratories
